A selection: hits, their analogues and other compounds. The true share with any hit is near 3%.
TR SRC2 fluor cs: Total Fluorescence Counterscreen for Inhibitors of the Interaction of Thyroid Hormone Receptor and Steroid Receptor Coregulator 2 | TRb/SRC2 Texas Red total fluorescence interference | Potency, µM (titrated, usually from 106 µM) | 280,000 compounds, 0.29% hits | AID 1479, 2009; active = well fitted curve in either direction with a large enough effect; inconclusive = small, poorly fitted or top-dose-only effect
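Human TRβ ligand-binding domain (0.6 uM) and Texas Red SRC2 peptide (20 nM) in Tris buffer with 1 uM T3 and 5% DMSO were incubated with pinned compound for 5 hr at ambient temperature. Total fluorescence was computed as S + 2P (555/632 nm).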
TRb SRC2 PPI: qHTS for Inhibitors of the Interaction of Thyroid Hormone Receptor and Steroid Receptor Coregulator 2; Thyroid hormone receptor beta (Homo sapiens), P10828; TRbeta-SRC2 peptide binding, fluorescence polarization; receptor liganded with 1 µM T3; Potency, µM (series often up to 106 µM), actives largely listed as inhibitors; 280,000 compounds, 0.065% hits; note: nearly all actives have a fitted effect of over 50% in size
Target sequence (P10828 whole entry, looked up): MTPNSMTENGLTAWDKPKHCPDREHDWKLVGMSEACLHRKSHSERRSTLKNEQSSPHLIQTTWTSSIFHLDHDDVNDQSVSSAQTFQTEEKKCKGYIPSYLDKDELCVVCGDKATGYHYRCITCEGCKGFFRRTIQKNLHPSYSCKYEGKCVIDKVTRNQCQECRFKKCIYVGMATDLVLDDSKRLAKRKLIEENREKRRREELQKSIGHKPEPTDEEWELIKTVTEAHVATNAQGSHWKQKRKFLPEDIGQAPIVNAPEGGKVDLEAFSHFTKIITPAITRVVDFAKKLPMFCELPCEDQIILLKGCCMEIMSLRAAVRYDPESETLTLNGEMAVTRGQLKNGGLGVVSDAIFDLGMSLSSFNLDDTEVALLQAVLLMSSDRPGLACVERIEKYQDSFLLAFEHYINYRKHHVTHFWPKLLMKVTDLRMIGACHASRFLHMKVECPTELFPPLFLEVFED
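A fluorescence polarization screen tested compounds at multiple concentrations against complex formation between 0.6 uM TRb ligand-binding domain and 20 nM Texas Red SRC2 peptide, with 1 uM T3 present; readout after 5 hr.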
Tau fluor cs: Counterscreen qHTS for Inhibitors of Tau Fibril Formation, Fluorescence Polarization; 280,000 compounds, 0.93% hits; tau K18 P301L Alexa594 fluorescence, heparin fibrillization; Potency, µM (doses to about 57.7 µM); AID 1463, 2008; note: nearly all actives have a fitted effect of over 55% in size
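Human tau K18 P301L (15 uM unlabeled, 0.24 uM Alexa 594-labeled) in 100 mM sodium acetate pH 7 with 20 uM heparin, 6 hr at 37 C. ThT 30 uM added, 1 hr ambient; Alexa 594 FP and total fluorescence read at 555/632 nm.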
Tau ThT inhib: qHTS for Inhibitors of Tau Fibril Formation, Thioflavin T Binding; Microtubule-associated protein tau (Homo sapiens), P10636; recombinant tau K18 P301L (four-repeat tau fragment), heparin-induced fibrillization, ThT fluorescence; Potency, µM (highest dose often 57.4 µM), actives largely listed as inhibitors; 270,000 compounds, 2.1% hits; AID 1460, 2008; note: nearly all actives have a fitted effect of over 55% in size
Target sequence (P10636 561-689 P618L limits assumed): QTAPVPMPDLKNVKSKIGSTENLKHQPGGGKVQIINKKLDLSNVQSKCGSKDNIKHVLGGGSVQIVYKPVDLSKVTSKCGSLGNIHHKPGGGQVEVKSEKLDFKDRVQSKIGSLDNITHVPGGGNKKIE
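In this qHTS, human K18 P301L tau is incubated with compound and heparin for 6 hr at 37 C, and Thioflavin T fluorescence then reports fibril load.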
Tau fibril FP: qHTS for Inhibitors of Tau Fibril Formation, Fluorescence Polarization | Potency, µM (highest dose often 57.7 µM), usual class: inhibitors | AID 1468, 2008 | K18 P301L tau heparin fibrillization, Alexa594 FP, 6 h | 280,000 compounds, 0.39% hits | Microtubule-associated protein tau (Homo sapiens), P10636; note: nearly all actives have a fitted effect of over 55% in size
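K18 P301L tau (15 uM unlabeled/0.24 uM Alexa 594-labeled, final) + compound + heparin 20 uM final; 100 mM NaOAc pH 7; 6 hr 37 C; ThT 30 uM final added, 1 hr RT; FP ex 555/em 632 nm.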
Each line names hits and unclear results; the compound was inactive in the other large screens; [ ] = another dose, or the depositor's remark. Unless noted, calls come from the whole dose curve; as a rule, active = well fitted curve in the direction sought with a large enough effect; inconclusive = small, poorly fitted or top-dose-only effect, or another doubt; inactive = no such curve, though single readings can be large; an effect the other way counts as inactive or inconclusive.

Cn1c(O)c(N=Nc2nc(-c3ccccc3)cs2)c2ccccc21	Tau ThT inhib 2µM
COc1ccc(/C=N/NC(=O)c2cc(-c3cccnc3)nc3ccccc23)c(OC)c1	Tau fibril FP inconclusive
CN(C)c1ccc(-c2nc(NCc3cccnc3)c3ccccc3n2)cc1	Tau fluor cs 17.8µM[quencher], Tau ThT inhib 14.1µM
O=C(NNC(=S)Nc1ccc(Br)cc1)c1ccc(N2CCOCC2)c([N+](=O)[O-])c1	Tau fluor cs inconclusive, Tau ThT inhib 13µM, Tau fibril FP inconclusive
CCOc1ccc(NC(=S)Nc2ccc(C)c([N+](=O)[O-])c2)cc1	Tau fluor cs 31.6µM[quencher], Tau ThT inhib inconclusive
CCc1ccc(CNC(=O)c2ccc(NC(=O)N3CC(C)Sc4ccccc43)cc2)cc1 (stereo not given)	Tau fibril FP inconclusive
O=c1c2cccnc2n(Cc2ccccc2F)c(=O)n1Cc1ccc(F)cc1	none
O=C(CCn1c(=O)c2cccn2c2cccnc21)N1CCN(c2ccccc2F)CC1	Tau ThT inhib inconclusive
Cc1cc(NC(=O)c2sc(Nc3ccc(F)c(Cl)c3)nc2N)no1	Tau fluor cs inconclusive, Tau ThT inhib inconclusive
Cc1cc(C(=O)Nc2ccc(N3CCCC3)c(Cl)c2)ccc1[N+](=O)[O-]	Tau fluor cs inconclusive, Tau ThT inhib 5µM
O=C(NCc1ccco1)c1cc(-c2cccs2)nc2ccccc12	TR SRC2 fluor cs inconclusive
COc1cccc(-c2csc(-c3c(N)c(C(=O)c4ccccc4)n4ccccc34)n2)c1	Tau fluor cs inconclusive, Tau ThT inhib inconclusive
Cc1cc2cc(CNC(=O)c3ccc(S(=O)(=O)N4CCCC4)cc3)ccc2n1C	TR SRC2 fluor cs 45µM[fluorescent], TRb SRC2 PPI 35µM, Tau ThT inhib inconclusive, Tau fibril FP inconclusive
CCCC(=O)N1CCN(c2nc3ccc(F)cc3s2)CC1	Tau ThT inhib inconclusive
COc1ccc(/C=C(\C#N)c2nc3ccc(C)cc3[nH]2)cc1Oc1ccc(C(F)(F)F)cc1[N+](=O)[O-]	Tau ThT inhib inconclusive
CCOC(=O)c1oc2c(c1C)-c1nn(Cc3cccc(Cl)c3)cc1CC2	none
COC(=O)c1c(SC)nc2ccccc2c1OCc1ccccc1C	Tau ThT inhib inconclusive, Tau fibril FP inconclusive
O=C(O)c1cc(N/N=C/c2ccc(N3CCOCC3)s2)ccc1Cl	Tau fluor cs inconclusive, Tau ThT inhib 11.2µM, Tau fibril FP inconclusive
Cc1c(NC(=S)N/N=C/c2cc([N+](=O)[O-])ccc2O)c(=O)n(-c2ccccc2)n1C	Tau ThT inhib 32µM
Cc1ccc(C(=O)Nc2nnc(SCc3cc(=O)c4c(C)ccc(C)c4[nH]3)s2)cc1	none
N#Cc1ccc(C(=O)Nc2ccc(N3CCN(C(=O)c4ccco4)CC3)cc2)c(F)c1	Tau ThT inhib 1µM
O=C(Nc1ccc(Cl)cc1)Nc1nc(-c2sccc2Br)cs1	Tau fluor cs inconclusive, Tau ThT inhib inconclusive, Tau fibril FP inconclusive
CCOc1ccc(NCc2cc3cc(OC)ccc3[nH]c2=O)cc1	Tau fluor cs inconclusive, Tau ThT inhib 6.3µM
O=[N+]([O-])c1ccccc1C1Nc2cccc3cccc(c23)N1	Tau fluor cs inconclusive, Tau ThT inhib inconclusive
COc1ccc(C(=O)NCc2ccc3c(c2)cc(C)n3C)cc1OC	none
COc1cc(/C=C2\SC(=O)N(Cc3ccc(Cl)cc3)C2=O)cc([N+](=O)[O-])c1O	Tau ThT inhib 13µM
CCCCN(CCCC)CCCC	none (no result: Tau fluor cs, Tau ThT inhib, Tau fibril FP)
O=C(N/N=C/c1ccc([N+](=O)[O-])o1)c1cc2c(ccc3ccccc32)o1	Tau fluor cs inconclusive, Tau ThT inhib 1.1µM
COc1cc(CNc2ncnc3c2[nH]c2ccc(C)cc23)cc(OC)c1	Tau fluor cs 15.8µM[quencher]
COc1ccc(OC)c(NC(=O)c2cnc(Nc3ccccc3OC)c3ccccc23)c1	Tau fluor cs inconclusive
COc1cc(OC)c(NC(=O)Nc2sc3nc4n(c(=O)c3c2C)CCC(C)CC4)cc1Cl (stereo not given)	Tau fluor cs 3.98µM[quencher], Tau ThT inhib inconclusive
CCOc1ccc2[nH]c3c(NCCc4ccc(OC)c(OC)c4)ncnc3c2c1	Tau fluor cs 22.4µM[quencher], Tau fibril FP inconclusive (no result: Tau ThT inhib)
Cc1ccc(-n2nc(C(=O)Nc3ccc(F)cc3Cl)c(=O)n(C)c2=O)cc1	none
COc1cc([N+](=O)[O-])cc(/C=N/NC(=O)c2cc(-c3ccccc3)nc3ccccc23)c1O	Tau fluor cs inconclusive, Tau ThT inhib 15.8µM
O=C1c2ccccc2C(=O)c2c1ccc(O)c2O	Tau fluor cs inconclusive, Tau ThT inhib 8.9µM
Cc1c(-c2cccc(NC(=O)Nc3ccccc3)c2)nc2ncccn12	Tau fluor cs inconclusive, Tau ThT inhib inconclusive, Tau fibril FP inconclusive
CC(=O)c1cc(NC(=O)c2ccc(C)cc2)c(=O)oc1C	Tau ThT inhib 31.6µM, Tau fibril FP inconclusive
Cc1c(NC(=O)Nc2ccccc2C(F)(F)F)sc2nc3n(c(=O)c12)CCC(C)CC3 (stereo not given)	Tau fluor cs 12.6µM[quencher], Tau fibril FP inconclusive
COc1ccc(CCNC(=O)c2ccc(Cn3c(=O)c4cccn4c4cccnc43)cc2)cc1OC	none
O=C(Nc1nnc(S(=O)(=O)N2CCCc3ccccc32)s1)c1ccc(Cl)cc1	Tau ThT inhib inconclusive
CCCCCCCC/C=C\CCCCCCCCO	none (no result: Tau fluor cs, Tau ThT inhib, Tau fibril FP)
Cc1ccc(N=C2NC(=O)/C(=C/c3cccn3C)S2)c(C)c1	Tau ThT inhib inconclusive
COc1ccc(NC(=S)Nc2cccc3cnccc23)cc1	Tau ThT inhib inconclusive, Tau fibril FP inconclusive
COc1ccc2cc3c(N)c(C(=O)NCc4ccco4)sc3nc2c1	Tau fluor cs inconclusive, Tau ThT inhib 2.8µM
S=C(NCc1cccnc1)Nc1ccc(Oc2ccc(Cl)cc2)cc1	Tau fluor cs 13µM[quencher], Tau fibril FP inconclusive
CC(/C=C/c1ccco1)=N\NC(=O)CNc1ccc2ccccc2c1	Tau fluor cs inconclusive, Tau ThT inhib 7.9µM
CCOC(=O)C1CCN(C(=O)c2ccc3c(c2)sc2nc(-c4ccc(C)cc4)cn23)CC1	TR SRC2 fluor cs inconclusive
Cc1ccc2[nH]c3c(NCc4ccco4)ncnc3c2c1	Tau ThT inhib inconclusive
CCOc1ccc(/C=C/c2nc(C#N)c(N(C)C)o2)cc1	Tau ThT inhib inconclusive
Cc1ccc(NC(=O)c2ccc(NCCc3ccccc3)c([N+](=O)[O-])c2)cc1F	Tau fluor cs inconclusive, Tau ThT inhib inconclusive
CC1=Nc2ccccc2/C1=C/c1sc(=O)n(CC(=O)N2CCCC2)c1O	Tau fluor cs inconclusive
COC(=O)c1ccccc1NC(=O)c1cnc(Nc2ccc(OC)cc2)c2ccccc12	Tau fluor cs 4.5µM[quencher], Tau ThT inhib inconclusive
CCOc1ccc2nc(NC(=S)N(C)C)sc2c1	Tau fluor cs inconclusive, Tau ThT inhib inconclusive
